High-throughput results deposited in PubChem BioAssay by NMMLSC.
RGS8-Gao: regulators of human RGS8-Galphao interaction | multiplexed bead flow cytometry, RGS8-Galphao binding; actives lie on both sides | response (percent of control binding), % at 10 µM | 0.34% of 220,000 active | AID 1423; in the data active = response below about 60% or above about 140%; inactive = in between;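 also: Galphao activated as the GDP aluminium fluoride complex binding bead-coupled RGS8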
Target sequence (P09471 whole entry, looked up): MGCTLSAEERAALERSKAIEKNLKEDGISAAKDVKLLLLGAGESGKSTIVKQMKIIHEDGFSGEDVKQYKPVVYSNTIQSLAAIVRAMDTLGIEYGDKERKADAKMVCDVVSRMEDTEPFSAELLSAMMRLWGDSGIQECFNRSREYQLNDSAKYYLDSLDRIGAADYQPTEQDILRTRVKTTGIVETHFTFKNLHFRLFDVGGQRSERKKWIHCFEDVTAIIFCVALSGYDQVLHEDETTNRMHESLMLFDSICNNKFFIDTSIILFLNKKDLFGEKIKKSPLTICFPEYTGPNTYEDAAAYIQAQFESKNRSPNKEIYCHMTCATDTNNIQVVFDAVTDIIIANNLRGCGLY
RGS16-Gao HTS: regulators of human RGS16-Galphao interaction; O15492+P09471; AID 1441; 0.38% of 220,000 active; bead-based flow cytometry RGS16-Galphao binding, fluorescence; actives lie on both sides; binding response (% of control), % at 10 µM;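 also: Galphao activated by GDP with aluminum fluoride before binding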
RGS4-Gao reg: modulates binding of RGS4 to human Galphao | Multiplexed bead flow cytometry; actives lie on both sides | binding response (% of control), % at 10 µM | 0.33% of 220,000 active; in the data active = binding response below about 49% or above about 150%; inactive = in between;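 also: fluorescent Galphao activated with aluminum fluoride binding bead-coupled RGS4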
RGS7-Gao: regulators of human RGS7-Galphao interaction; Multiplexed bead flow cytometry, RGS7-Galphao binding; actives lie on both sides; binding response (% of control), % at 10 µM; P09471; 0.35% of 220,000 active; in the data active = binding response below about 49% or above about 150%; inconclusive = no clear call, values can overlap the other calls; inactive = in between;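 also: fluorescent Galphao held in activated GDP-AlF4 state binding bead-coupled RGS7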
GSH fluor: GSH bead compound fluorescence profile. GSH beads flow cytometry, compound fluorescence 488/530 nm; active compounds read high. 0.25% of 190,000 active. fluorescence (KMESF) at 10 µM. AID 1776; in the data active = fluorescence above about 89;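 also: glutathione beads carrying GST-tagged Bcl family fusion proteins plus one bare bead set; values are compound well signal with DMSO vehicle wells as background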
Avidin fluor: compound fluoresces at 488/530 nm on avidin beads. compound fluorescence 488/530 nm, flow cytometry; active compounds read high. fluorescence (KMESF) at 10 µM. 0.38% of 220,000 active; in the data active = fluorescence above about 47
RGS-Gao: regulators of human RGS4-Galphao interaction; shares compounds with RGS16-Gao HTS; multiplexed bead flow cytometry, RGS–Galpha-o binding; RGS4–Galpha-o binding response, % at 10 µM; 99% of 1,600 active; AID 1504;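 also: fluorescently labeled Galpha-o bound to GDP with aluminium fluoride binding biotinylated RGS beads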
Avidin counter: interferes with biotinylated probe binding to avidin beads. streptavidin beads, fluorescein-biotin binding, flow cytometry. shares compounds with RGS16-Gao HTS. 1,700 tested, under 10 active. inhibition, % at 10 µM;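 active = inhibition above 50%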;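 also: median green fluorescence of gated singlet beads compared with DMSO control wells; 0% = DMSO wells and 100% = complete loss of bead fluorescence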
RGS8-Gao single: RGS8-Galphao interaction regulation, single point confirmation; 3% of 1,700 active; bead-based flow cytometry RGS8-Galphao binding, fluorescence; actives lie on both sides; shares compounds with RGS16-Gao HTS; binding response (% of control), % at 10 µM; in the data active = binding response below about 72% or above about 130%; inactive = in between;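 also: Galphao activated as GDP AlF4 complex before binding bead RGS8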
RGS7-Gao single: RGS7-Galphao interaction regulation, single point confirmation; shares compounds with RGS16-Gao HTS; bead-based flow cytometry RGS7-Galphao binding; actives lie on both sides; response (percent of control binding), % at 10 µM; 7.8% of 1,700 active; in the data active = response below about 75% or above about 130%; inactive = in between;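 also: fluorescent Galphao activated with GDP and aluminum fluoride binding bead-coupled RGS7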
RGS16-Gao single: RGS16-Galphao interaction regulation, single point confirmation. bead-based flow cytometry, RGS16-Galphao binding; actives lie on both sides. response (% of control binding), % at 10 µM. shares compounds with RGS16-Gao HTS. 4% of 1,700 active. AID 1838; in the data active = response below about 74% or above about 130%; inactive = in between;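 also: Galphao activated as the GDP aluminium fluoride complex binding bead-coupled RGS16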
RGS4-Gao single: RGS4-Galphao interaction regulation, single point confirmation; shares compounds with RGS16-Gao HTS; RGS4-Galphao binding, multiplexed bead flow cytometry; actives lie on both sides; binding response (% of control), % at 10 µM; 4% of 1,700 active; AID 1840; in the data active = binding response below about 74% or above about 130%; inactive = in between
RGS19-Gao conf: RGS19-Galphao interaction regulation, single point confirmation | shares compounds with RGS16-Gao HTS | bead-based flow cytometry RGS19-Galphao binding; actives lie on both sides | response (percent of control binding), % at 10 µM | 5% of 1,700 active | AID 1841; in the data active = response below about 50% or above about 160%; inactive = in between;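 also: 100% = no compound control and 0% = blank background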
Target sequence (P09471 whole entry, looked up): as above
Target sequence (P49795 whole entry, looked up): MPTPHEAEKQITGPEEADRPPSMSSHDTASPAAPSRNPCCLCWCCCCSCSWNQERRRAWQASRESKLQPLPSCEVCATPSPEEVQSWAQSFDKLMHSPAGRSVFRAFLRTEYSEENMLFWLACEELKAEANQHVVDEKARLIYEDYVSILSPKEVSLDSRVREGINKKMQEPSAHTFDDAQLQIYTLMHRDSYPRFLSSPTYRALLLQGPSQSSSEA
Active calls of the source: *; ? = inconclusive; · = no result shown; [ ] = another dose, or the depositor's remark. Shown are actives, neighbours in structure and some others; about 1.2% of the full set was active somewhere. Unless noted, no rule for the calls is given here.

SMILES | RGS8-Gao | RGS16-Gao HTS | RGS4-Gao reg | RGS7-Gao | GSH fluor | Avidin fluor | RGS-Gao | Avidin counter | RGS8-Gao single | RGS7-Gao single | RGS16-Gao single | RGS4-Gao single | RGS19-Gao conf
COC(=O)c1sc2nc(CN3CCOCC3)nc(N3CCOCC3)c2c1C | 101 | 111 | 112 | 106 | 33 | 9 | · | · | · | · | · | · | ·
O=C(OCc1cncs1)c1ccccc1 | 99 | 101 | 103 | 96 | 14 | 11 | · | · | · | · | · | · | ·
O=C(C/C=N\OCc1ccc([N+](=O)[O-])cc1)Nc1ccc(Br)cc1 | 101 | 101 | 106 | 157*[activator] | 18 | 38 | 106* | -1 | 96 | 95 | 92 | 96 | 85
Cn1cccc1C1Nc2ccccc2NC2=C1C(=O)CC(C)(C)C2 (configuration not stated) | 58* | 50 | 60 | 58 | 7 | 0 | 60* | 1 | 102 | 99 | 103 | 103 | 101
O=C(CCl)Nc1ccccc1C(=O)NCc1ccccc1 | 100 | 97 | 99 | ? | 16 | 9 | · | · | · | · | · | · | ·
N#C/C(=C\c1ccc(Cl)cc1)c1nc2ncccc2[nH]1 | 71 | -40* | 89 | 84 | 15 | 10 | 89* | · | · | · | · | · | ·
COc1ccc(CCNC(=O)/C(=C/c2cccnc2)NC(=O)c2ccccc2)cc1 | 127 | 226*[activator] | 110 | 108 | 13 | 14 | 110* | -2 | 103 | 107 | 104 | 103 | 92
CCOC(=O)C1CCCN(C(=O)c2ccc3c(c2)N(Cc2ccccc2)C(=O)c2ccccc2S3=O)C1 (configuration not stated) | 97 | 94 | 97 | 93 | 11 | 11 | · | · | · | · | · | · | ·
CC(=O)Nc1ccc(Nc2ccc(N3C(=O)CCCC3=O)cc2[N+](=O)[O-])cc1 | 53* | 33 | 46* | 47* | 6 | 0 | · | -3 | 105 | 103 | 107 | 103 | 94
O=C(NCc1ccc2c(c1)OCO2)c1ccc(COc2cccc(Cl)c2)o1 | 101 | 102 | 100 | 101 | 46 | 11 | · | · | · | · | · | · | ·
CCCCCC(=O)NC(=S)Nc1ccc(NC(=O)c2ccco2)cc1 | 123 | 179*[activator] | 110 | 116 | 8 | 21 | 110* | -1 | 105 | 97 | 108 | 102 | 112
Nc1ccc2oc(-c3ccccc3Cl)cc(=O)c2c1O | 107 | 110 | 184*[activator] | 167*[activator] | 18 | 89* | · | 0 | 102 | 111 | 104 | 107 | 95
CCOC(=O)C1=NN(c2cccc(C)c2)C2(S1)SC(C(C)=O)=C(C)N2c1ccccc1 (configuration not stated) | · | · | · | · | 50 | · | · | 1 | 106 | 83 | 106 | 92 | 55
Cc1ccc(CSc2nnc3ccc(-c4ccncc4)nn23)cc1 | 101 | 102 | 100 | ? | 10 | 8 | · | · | · | · | · | · | ·
O=C1CSC(=Nc2ccc(Cl)cc2)N1Cc1cccnc1 | 55* | 19* | 5.3* | ? | · | -1 | · | 0 | 93 | 90 | 93 | 94 | 109
COc1ccc(N2CCN(CC(=O)NCc3ccccc3)CC2)cc1 | 99 | 101 | 98 | 102 | 18 | 9 | · | · | · | · | · | · | ·
CC1CCN(S(=O)(=O)c2cccc(C(=O)NCc3cccs3)c2)CC1 | 100 | 104 | 102 | 100 | 28 | 7 | · | · | · | · | · | · | ·
O=C(COC(=O)c1ccc2[nH]c3c(c2c1)CCCC3)Nc1ccccc1Cl | 100 | 103 | 103 | 108 | 15 | 10 | · | · | · | · | · | · | ·
CC1CCN(CCCn2c(SCC(=O)Nc3ccccc3Cl)nc3ccccc3c2=O)CC1 | 145*[activator] | 265 | 119 | 127 | 15 | 11 | 119* | 0 | 102 | 106 | 103 | 103 | 104
O=C(CC1SC(=NCC2CCCO2)NC1=O)Nc1cccc2ccccc12 (configuration not stated) | 6.6* | -12* | 11* | -5.8* | 9 | -5 | · | 0 | 100 | 98 | 97 | 97 | 106
CC(C)c1ccc(N(CC(=O)NN=C2CCN(C)CC2)S(=O)(=O)c2ccccc2)cc1 | 110 | 108 | 109 | 118 | 11 | 5 | · | · | · | · | · | · | ·
CCOC(=O)c1c(C)n(C)c2ccc(O)c(CN3CCN(C)CC3)c12 | 150*[activator] | 345 | 131 | 121 | 47 | 3 | 131* | 3 | 94 | 102 | 96 | 98 | 95
Cc1ccc(-c2ccc(S(=O)(=O)NCC3CCCO3)cc2)cc1 (configuration not stated) | 102 | 101 | 102 | 101 | 11 | 12 | · | · | · | · | · | · | ·
O=C(Cc1c[nH]c2ccccc12)N/N=C/c1ccc(F)cc1 | 78 | 21* | 92 | 87 | 14 | 7 | 92* | 1 | 104 | 99 | 103 | 105 | 102
CC(=O)N1N=C(c2ccccc2OC(=O)/C=C/c2ccccc2)CC1c1ccccc1 (configuration not stated) | 97 | 98 | 96 | ? | · | 9 | · | · | · | · | · | · | ·
CCOc1ccc(C2=Nn3c(nnc3-c3ccccc3OC)SC2)cc1 | 99 | 99 | 99 | 100 | 11 | 10 | · | · | · | · | · | · | ·
CC(=O)Nc1ccc(NC(=O)c2ccco2)cc1 | 69 | -100* | 83 | 85 | 15 | 8 | 83* | -1 | 102 | 97 | 102 | 101 | 94
CN(C)S(=O)(=O)c1cccc(NC(=O)COC(=O)COc2ccc(Br)cc2)c1 | 99 | 98 | 93 | ? | · | 20 | · | · | · | · | · | · | ·
CCOc1cc(CNCc2ccncc2)cc(Br)c1OCc1ccc(F)cc1 | 101 | 101 | 98 | 101 | 37 | 12 | · | · | · | · | · | · | ·
O=C(c1cccs1)N1CCc2ccccc21 | 126 | 136 | 154*[activator] | 153*[activator] | 27 | 4 | · | 0 | 92 | 86 | 89 | 89 | 90
